From PubChem
Sampled rows, rich in hits. Any-hit rate of the full collection: about 3.7%.
TCR act – activators of T cell receptors. 330,000 tested, under 10 active. primary human leukocytes, anti-CD3, IL-2 HTRF, 48 h. AID 504894. Potency, µM (series often up to 9.22 µM), for inactives: top-dose activation of IL-2 secretion, usual class: activators; note: % of control where 0% means no effect
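IL-2 release read by HTRF sandwich (Eu cryptate donor, d2 acceptor, 665 nm emission) after 48 hr exposure of primary human leukocytes to compound together with anti-CD3 beads in the absence of co-stimulatory signals.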
PI5P4K alpha inh – blocks human PI5P4K alpha kinase activity; P48426; PI5P4Kalpha enzyme, ADP-Glo luminescence, 60 min; active compounds read low; max response, %; 330,000 tested, 1.2% active; AID 652105; active = max response of -50% or lower; inconclusive = between -30% and -50%; inactive = -30% or higher; note: value at the top dose of about 77 µM; % is set by controls: 0 for no effect and ±100 for the full control effect
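Quantitative HTS of the MLSMR library against PI5P4Kalpha with substrate. ATP added last at 5 microM final; room temperature, 60 minutes. Remaining ATP depleted, ADP converted and read as luminescence.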
FEN1 inh – inhibitors of human flap endonuclease 1 | 390,000 tested, 0.35% active | Potency, µM (series often up to 114 µM), inactives show at the top dose activity change, negative = inhibition, usual class: inhibitors | AID 588795 | P39748 | Recombinant FEN1 flap cleavage, fluorescence, 15 min; note: potency is the fitted concentration of half-maximal effect; % is set by controls: 0 for no effect and ±100 for the full control effect; nearly all actives have a fitted effect of over 65% in size
Target sequence (P39748 whole entry, looked up): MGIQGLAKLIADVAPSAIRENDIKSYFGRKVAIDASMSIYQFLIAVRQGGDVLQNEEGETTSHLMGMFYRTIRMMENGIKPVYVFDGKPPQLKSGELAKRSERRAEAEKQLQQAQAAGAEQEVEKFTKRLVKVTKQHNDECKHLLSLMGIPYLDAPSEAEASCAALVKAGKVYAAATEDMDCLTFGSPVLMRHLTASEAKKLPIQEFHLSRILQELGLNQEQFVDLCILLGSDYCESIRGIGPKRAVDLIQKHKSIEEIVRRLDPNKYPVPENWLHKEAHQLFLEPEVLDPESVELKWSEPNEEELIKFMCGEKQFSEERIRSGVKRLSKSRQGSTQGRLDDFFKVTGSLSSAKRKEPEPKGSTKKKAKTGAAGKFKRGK
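FEN1 at 10 nM, compound pretreatment for 15 min (room temperature), 50 nM final substrate to initiate; endpoint reads at 0 and 15 min; DMSO-only plates used as vehicle background.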
VDR inhibitor – blocks the human vitamin D receptor; P11473; VDR-SRC2-3 peptide fluorescence polarization, 2 h; Potency, µM, for inactives: max response, negative = inhibition, hits mostly inhibitors; 400,000 tested, 0.93% active; AID 504847; note: potency is the fitted concentration of half-maximal effect; % is set by controls: 0 for no effect and ±100 for the full control effect
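The screen uses fluorescence polarization to detect compounds that interfere with recruitment of the SRC2-3 coactivator peptide to VDR; plates are read after 2 h at room temperature.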
PLK1 PBD inh – PLK1 (human) polo-box domain binding inhibition | Plk1 PBD binding of FITC phosphopeptide, fluorescence polarization | Potency, µM, for inactives: max response, negative = inhibition, most hits filed as inhibitors | 360,000 tested, 2.8% active | AID 720504; note: potency is the fitted concentration of half-maximal effect; series mostly up to about 57 µM; % is set by controls: 0 for no effect and ±100 for the full control effect; nearly all actives have a fitted effect of over 65% in size
WRN inhibitor – blocks human WRN helicase; 360,000 tested, 0.46% active; Potency, µM (highest dose often 114 µM), for inactives: top-dose activity change, negative = inhibition, hits mostly inhibitors; WRN helicase unwinding, fluorescent forked duplex, kinetic; note: potency is the fitted concentration of half-maximal effect; % is set by controls: 0 for no effect and ±100 for the full control effect; nearly all actives have a fitted effect of over 55% in size
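Fluorescence dequenching readout, ex 525 nm/em 598 nm, kinetic mode: forked duplex DNA (100 nM final) with adjacent fluorophore and quencher unwound by WRN (20 nM final) with 2 mM ATP. Compound preincubation 15 min, room temperature.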
Numbers without * were called inactive; ? = inconclusive; nt = no result given; [ ] = dose if it differs, or a comment. Unless noted, calls come from the whole dose curve; as a rule, active = well fitted curve in the direction sought with a large enough effect; inconclusive = small, poorly fitted or top-dose-only effect, or another doubt; inactive = no such curve, though single readings can be large; an effect the other way counts as inactive or inconclusive.

SMILES | TCR act | PI5P4K alpha inh | FEN1 inh | VDR inhibitor | PLK1 PBD inh | WRN inhibitor
CC1=C(O)C(=O)C=C2C1=CC=C1[C@]2(C)CC[C@@]2(C)C3C[C@](C)(C(=O)O)CC[C@@]3(C)CC[C@@]12C (some centres undefined) | nt | nt | nt | 3.5µM* | nt | nt
C=C[C@@H]1CN2CC[C@H]1C[C@H]2[C@H](O)c1ccnc2ccccc12 | nt | nt | nt | 1% | nt | nt
COCCN(C(=O)CCl)c1c(C)cccc1C | nt | nt | nt | 9% | nt | nt
CCOc1ccc2nc(N=Nc3c(O)[nH]c(=S)[nH]c3=O)sc2c1 | 1% | -80* | ? | -5% | -28% | -25%
[O]=[Cr](=[O])([OH])[O][Cr](=[O])(=[O])[OH] | nt | nt | nt | -8% | nt | nt
CN(C(=O)Cc1ccccc1)[C@H](CN1CCCC1)c1ccccc1 | nt | nt | nt | -1% | nt | nt
COc1ccc(N2C(=O)CC(N3CCC(n4c(=O)[nH]c5ccccc54)CC3)C2=O)cc1 (centres undefined) | nt | nt | -3% | 0% | -6% | 4%
O=C(c1ccc(N2CCCCC2)c([N+](=O)[O-])c1)N1CCC2(CC1)OCCO2 | nt | -2 | -1% | -19% | -5% | -4%
Cc1cc(C)cc(N2C(=O)/C(=C\c3ccc(N4CCN(C)CC4)o3)C(=O)NC2=S)c1 | -3% | -9 | ? | -3% | 119% | -19%
CC(C)(O)C1O[C@H]2CC[C@@]3(C)[C@@](O)(CC[C@H]4Cc5c([nH]c6ccccc56)[C@@]43C)C2=CC1=O (some centres undefined) | nt | nt | nt | -10% | nt | nt
CCOC(=O)Cn1cc(C(=O)c2ccccc2F)c2ccccc21 | nt | -9 | -17% | ? | 21µM* | 1%
O=C(O)c1cccc2c1NC(C(=O)O)C1CC(Sc3ccccc3[N+](=O)[O-])C(Cl)C21 (centres undefined) | 9%[46.1 µM] | -67* | 45µM* | -68% | 8.4µM* | 32µM*
CCn1cc(C=C2C(=O)NC(=O)NC2=O)c2ccccc21 | -2% | -25 | -5% | 5% | 7% | -27%
O=c1[nH]c(=O)n(-c2ccccc2)c(O)c1/C=C1/C(c2ccccc2)=Nc2ccccc21 | 1%[46.1 µM] | -3 | -2% | ? | 11µM* | -32%
CCN(CC)c1ccc(/C=C2\C(=O)NC(=S)N(C)C2=O)o1 | -5% | -3 | 5% | 8% | 91% | -18%
S=C=S | nt | nt | nt | -2% | nt | nt
CCCN1CCO[C@@H]2c3cc(O)ccc3OC[C@@H]21 | nt | nt | nt | 2% | nt | nt
CC(=O)/C=C/c1ccccc1 | 1% | 4 | -16% | -9% | -12% | 0%
CCOP(=S)(OCC)Oc1cc(C)oc(=O)c1 | 2% | -13 | -1% | 79µM* | 30µM* | -1%
Cc1ccc(N2C(=O)NC(=O)/C(=C\c3ccc(N4CCOCC4)cc3)C2=O)cc1 | 4%[46.1 µM] | ? | -5% | ? | 6µM* | ?
CC(C)C[C@H]1C(=O)N2CCCC2[C@]2(O)O[C@](NC(=O)[C@@H]3C=C4c5cccc6[nH]cc(c56)CC4N(C)C3)(C(C)C)C(=O)N12 (some centres undefined) | 4% | ? | -20% | -10% | -29% | -1%
COc1ccc(CC2NC[C@H](O)[C@H]2OC(C)=O)cc1 (some centres undefined) | nt | nt | nt | 12% | nt | nt
O=C(Cc1ccccc1)N1CCN(Cc2cccc(Br)c2)CC1 | 0% | -11 | 10% | -25% | 27µM* | 7%
CC(=O)Nc1cc(-c2ccc(C(=O)NC3CC3)cc2)cn2c(-c3ccc(F)c(Cl)c3)cnc12 | nt | -30 | nt | nt | ? | -5%[57.1 µM]
Cc1cccc(OCCn2cccc2/C=C2/C(=O)NC(=O)N(Cc3ccco3)C2=O)c1 | 8% | -57* | -33% | 8% | 1.9µM* | ?
SMILES | TCR act | PI5P4K alpha inh | FEN1 inh | VDR inhibitor | PLK1 PBD inh | WRN inhibitor
N#CC(C#N)=Cc1ccc(O)cc1 | nt | nt | nt | 50µM* | nt | nt
CCc1ccc(N2C(=O)NC(=O)/C(=C/c3cccn3CCOc3ccc(C)cc3)C2=O)cc1 | -1%[46.1 µM] | -24 | 1% | 17% | -10% | -2%
COc1cccc(N2C(=O)NC(=O)C3(Cc4cc(C)ccc4N(C)C3)C2=O)c1 (centres undefined) | -12% | -6 | 7% | -8% | -20% | -15%
Cc1ccc(-n2c(-c3nn(C)c(C)c3Cl)n[nH]c2=S)cc1 | 6% | 10 | -9% | 4% | 30µM* | -3%
NC(=O)CI | nt | nt | nt | 79µM* | nt | nt
O=C(c1ccc(CNS(=O)(=O)c2ccccc2)cc1)N1CCC2(CC1)OCCO2 | 3% | -3 | 6% | -21% | 21µM* | 3%
O=C1NC(=O)N(Cc2ccccc2)C(=O)/C1=C/C=C/c1ccco1 | 1% | -53* | ? | ? | 122% | 50µM*
Cn1cccc1/C=C1\C(=O)NC(=O)N(CCC2=CCCCC2)C1=O | -5%[46.1 µM] | -21 | -14% | 0% | -12% | 1%
Cc1ccc(CCNC(=O)C2CCCN(Cc3nc(-c4cccc(Cl)c4)oc3C)C2)cc1 (centres undefined) | nt | nt | -16% | 89µM* | nt | nt
Cc1cc(O)c2c(c1)C(=O)C13C(=C2O)C(=O)[C@H]2[C@@H](O)[C@@H]1[C@H]1[C@H](O)[C@@H]3C(=O)C3=C(O)c4c(O)cc(C)cc4C(=O)C312 (some centres undefined) | 6% | -53* | ? | -10% | -14% | ?
Cc1cccc(-n2c(O)c(C=Nc3ccc(Br)cn3)c(=O)[nH]c2=O)c1 | 5% | -26 | 0% | 20µM* | 6µM* | ?
N[C@@H](CCl)C(=O)O | 7% | 0 | -3% | 13% | -10% | -2%
Cc1ccc2cc3c(ccc4ccccc43)c3c2c1CC3 | nt | nt | nt | -2% | nt | nt
Cc1ccc2nc(C)n(-c3ccc(F)cc3)c(=O)c2c1 | 2% | -5 | -3% | -17% | 21µM* | 2%[57.1 µM]
C/C(=N\NC(=S)Nc1ccccc1)c1c(O)n(C)c(=O)n(C)c1=O | 3%[46.1 µM] | -53* | 14% | ? | 21µM* | -5%
CC(C)(C)[C@]1(O)C[C@@H]2OC(=O)CC23C(=O)O[C@@H]2OC(=O)[C@H](O)C231 (some centres undefined) | nt | nt | nt | 9% | nt | nt
CCOc1ccc(N2C(=O)NC(=O)/C(=C\c3ccc(N4CCOCC4)cc3C)C2=O)cc1 | -2% | -4 | 23% | ? | 6.7µM* | -7%
